Source: PubChem BioAssay AID1159580 (chemical genetic matrix, 2015)
Several values for one entry are separate records, joined by “and”; a condition that tells them apart may be missing. Equal entries are not always repeated. Among all 5,500 compounds or so, about 2,000 (36%) were called active. Roughly 18% stayed inconclusive and do not appear here. No stated cut-off is given here; in the data, active means normalized growth mostly below about 0.91 (no sharp cut-off); inconclusive means no clear call, values can overlap the other calls; inactive means mostly above about 0.92. The list shows a part of the results.

Assay: chemical genetic growth profiling, strain panel (AID 1159580);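 further: tested at 20 µM; growth read once vehicle control cultures reached saturation at 30 °C; 1 = growth at the plate median or of vehicle wells; lower values mean less growth of the strain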
Details: growth OD

Measured: normalized growth

NC1(C(=O)O)CC1
inactive: S. cerevisiae deletion strains, locus YJR075W, strain HOC1, active compounds read low 0.985 | S. cerevisiae deletion strains, locus YKL009W, strain mrt4, active compounds read low 1.03 | S. cerevisiae deletion strains, locus YKL068W, active compounds read low 1.01 | S. cerevisiae deletion strains, locus YKL085W, strain MDH1 (second series), active compounds read low 1.04 | S. cerevisiae deletion strains, locus YKL085W, strain MDH1, active compounds read low 1.04 | S. cerevisiae deletion strains, locus YKL160W, strain elf1, active compounds read low 1.04 | S. cerevisiae deletion strains, locus YKL190W, strain CNB1, active compounds read low 1.01 | S. cerevisiae deletion strains, locus YKR001C, strain vps1, active compounds read low 1.03 | S. cerevisiae deletion strains, locus YKR026C, strain gcn3, active compounds read low 1.03 | S. cerevisiae deletion strains, locus YKR091W, strain srl3, active compounds read low 1.03 | S. cerevisiae deletion strains, locus YLL001W, strain dnm1, active compounds read low 1.01 | S. cerevisiae deletion strains, locus YLL026W, active compounds read low 1.03 | S. cerevisiae deletion strains, locus YLL041C, strain sdh2, active compounds read low 1.02 | S. cerevisiae deletion strains, locus YLR027C, strain aat2, active compounds read low 1.02 | S. cerevisiae deletion strains, locus YLR039C, strain RIC1, active compounds read low 1.04 | S. cerevisiae deletion strains, locus YLR058C, strain SHM2, active compounds read low 1.01 | S. cerevisiae deletion strains, locus YLR102C, strain apc9, active compounds read low 1.01 | S. cerevisiae deletion strains, locus YLR113W, strain HOG1, active compounds read low 1.04 | S. cerevisiae deletion strains, locus YLR221C, strain rsa3, active compounds read low 1 | S. cerevisiae deletion strains, locus YLR258W, strain gsy2, active compounds read low 1.04 | S. cerevisiae deletion strains, locus YLR262C, strain YPT6 (second series), active compounds read low 1.03 | S. cerevisiae deletion strains, locus YLR262C, strain YPT6, active compounds read low 1.03 | S. cerevisiae deletion strains, locus YLR268W, strain sec22, active compounds read low 1.02 | S. cerevisiae deletion strains, locus YLR320W, strain mms22, active compounds read low 1.01 | S. cerevisiae deletion strains, locus YLR330W, strain CHS5, active compounds read low 1.01 | S. cerevisiae deletion strains, locus YLR342W, strain FKS1 (second series), active compounds read low 1.04 | S. cerevisiae deletion strains, locus YLR342W, strain FKS1, active compounds read low 1.03 | S. cerevisiae deletion strains, locus YLR357W, strain rsc2, active compounds read low 1.02 | S. cerevisiae deletion strains, locus YLR370C, strain arc18, active compounds read low 1.05 | S. cerevisiae deletion strains, locus YLR371W, strain rom2, active compounds read low 1.01 | S. cerevisiae deletion strains, locus YLR384C, strain iki3, active compounds read low 1.01 | S. cerevisiae deletion strains, locus YLR418C, strain cdc73, active compounds read low 1 | S. cerevisiae deletion strains, locus YML016C, strain PPZ1, active compounds read low 1.01 | S. cerevisiae deletion strains, locus YML032C, strain rad52, active compounds read low 1.04 | S. cerevisiae deletion strains, locus YML120C, strain ndi1, active compounds read low 1.01 | S. cerevisiae deletion strains, locus YML124C, strain tub3, active compounds read low 1.02 | S. cerevisiae deletion strains, locus YMR058W, strain fet3, active compounds read low 1.03 | S. cerevisiae deletion strains, locus YMR078C, strain ctf18, active compounds read low 1.03 | S. cerevisiae deletion strains, locus YMR125W, strain sto1, active compounds read low 1.03 | S. cerevisiae deletion strains, locus YMR129W, active compounds read low 1.02 | S. cerevisiae deletion strains, locus YMR205C, strain PFK2, active compounds read low 1.03 | S. cerevisiae deletion strains, locus YMR223W, strain ubp8, active compounds read low 1.03 | S. cerevisiae deletion strains, locus YMR231W, strain pep5, active compounds read low 1.03 | S. cerevisiae deletion strains, locus YMR263W, strain SAP30, active compounds read low 1.02 and 1 | S. cerevisiae deletion strains, locus YMR307W, strain GAS1, active compounds read low 0.989 | S. cerevisiae deletion strains, locus YNL067W, strain RPL9B, active compounds read low 1.02 | S. cerevisiae deletion strains, locus YNL071W, strain lat1, active compounds read low 1.03 | S. cerevisiae deletion strains, locus YNL128W, strain TEP1, active compounds read low 1.01 | S. cerevisiae deletion strains, locus YNL153C, strain GIM3, active compounds read low 1.02 and 0.995 | S. cerevisiae deletion strains, locus YNL175C, strain NOP13, active compounds read low 0.965 | S. cerevisiae deletion strains, locus YNL183C, strain NPR1, active compounds read low 0.964 | S. cerevisiae deletion strains, locus YNL197C, strain WHI3, active compounds read low 0.965 | S. cerevisiae deletion strains, locus YNL209W, strain ssb2, active compounds read low 1.04 | S. cerevisiae deletion strains, locus YNL224C, strain SQS1, active compounds read low 1.01 | S. cerevisiae deletion strains, locus YNL233W, strain BNI4, active compounds read low 1 | S. cerevisiae deletion strains, locus YNL248C, strain rpa49, active compounds read low 1.06 | S. cerevisiae deletion strains, locus YNL250W, strain rad50, active compounds read low 1.03 | S. cerevisiae deletion strains, locus YNL271C, strain bni1, active compounds read low 1.03 | S. cerevisiae deletion strains, locus YNL298W, strain CLA4, active compounds read low 1.03 | S. cerevisiae deletion strains, locus YNL307C, strain MCK1, active compounds read low 1.04 | S. cerevisiae deletion strains, locus YNL322C, strain KRE1 (second series), active compounds read low 1.02 | S. cerevisiae deletion strains, locus YNL322C, strain KRE1, active compounds read low 1.01 | S. cerevisiae deletion strains, locus YNR049C, strain mso1, active compounds read low 1.01 | S. cerevisiae deletion strains, locus YNR052C, strain pop2, active compounds read low 1.01 | S. cerevisiae deletion strains, locus YOL006C, strain TOP1, active compounds read low 1.05 | S. cerevisiae deletion strains, locus YOL012C, strain htz1 0.791 | S. cerevisiae deletion strains, locus YOL147C, strain pex11, active compounds read low 1 | S. cerevisiae deletion strains, locus YOR001W, strain rrp6, active compounds read low 1.01 | S. cerevisiae deletion strains, locus YOR061W, strain CKA2, active compounds read low 1.01 | S. cerevisiae deletion strains, locus YOR069W, strain VPS5, active compounds read low 1 | S. cerevisiae deletion strains, locus YOR070C, strain gyp1, active compounds read low 1.02 | S. cerevisiae deletion strains, locus YOR080W, strain dia2, active compounds read low 1.02 | S. cerevisiae deletion strains, locus YOR083W, strain WHI5 (second series), active compounds read low 0.956 | S. cerevisiae deletion strains, locus YOR083W, strain WHI5, active compounds read low 1.04 | S. cerevisiae deletion strains, locus YOR106W, strain vam3, active compounds read low 1.04 | S. cerevisiae deletion strains, locus YOR136W, strain idh2, active compounds read low 1.02 | S. cerevisiae deletion strains, locus YOR144C, strain elg1, active compounds read low 1.02 | S. cerevisiae deletion strains, locus YOR184W, strain ser1, active compounds read low 1.05 | S. cerevisiae deletion strains, locus YOR231W, strain MKK1, active compounds read low 1.03 | S. cerevisiae deletion strains, locus YOR265W, strain rbl2, active compounds read low 1.03 | S. cerevisiae deletion strains, locus YOR270C, strain vph1, active compounds read low 1.1 | S. cerevisiae deletion strains, locus YOR290C, strain snf2, active compounds read low 1.06 | S. cerevisiae deletion strains, locus YOR316C, strain cot1, active compounds read low 1.01 | S. cerevisiae deletion strains, locus YPL051W, strain arl3, active compounds read low 1.04 | S. cerevisiae deletion strains, locus YPL055C, strain LGE1, active compounds read low 1 | S. cerevisiae deletion strains, locus YPL078C, strain atp4, active compounds read low 1.05 | S. cerevisiae deletion strains, locus YPL106C, strain sse1, active compounds read low 1.03 | S. cerevisiae deletion strains, locus YPL240C, strain hsp82, active compounds read low 1.02 | S. cerevisiae deletion strains, locus YPL241C, strain CIN2, active compounds read low 0.999 and 0.995 | S. cerevisiae deletion strains, locus YPL256C, strain CLN2, active compounds read low 1 | S. cerevisiae deletion strains, locus YPR119W, strain clb2, active compounds read low 1 | S. cerevisiae deletion strains, locus YPR141C, strain kar3, active compounds read low 1.02 | S. cerevisiae deletion strains, locus YPR163C, strain tif3, active compounds read low 1.03 | S. cerevisiae deletion strains, locus YPR167C, strain met16, active compounds read low 1.02 | S. cerevisiae deletion strains, strain wtn01, active compounds read low 1.02 | S. cerevisiae strains, strain wild type, active compounds read low 1.01
